The subject of one assay is PPARa:RXRa (NR concentration 270 nM, RXRa partner concentration 90 nM). In words: PBM binding z-score (relative to random genomic background probes); higher = stronger binding; sequences stand for … in GC…GCGATTGACAGCGTAGAATGAAGG
In a few lines:
(§1)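 On custom Agilent 4×180K arrays, double-stranded probes with 34-nt variable regions carried direct-repeat seeds, single-nucleotide variants, half-site ablations or random human genomic background. Ligand-free nuclear receptor dimers were applied for 1 h, and binding was read with antibodies against each partner (one per run). Binding z-scores come from regression-normalized fluorescence, with the random background probes as reference.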
GGAACGAGAGCAAGTTGATAGCAGAGTTTGATGG registered a PBM binding z-score of -0.523.
Same read-out and setting: with TAGCCTAGGTGAGATCGGGCCAGTATACGCTATA the figure was -0.453; with CAAACTATGTCACAGAGGTCAAAGTCCGTGCGTA, 5.51.
Still for that read-out and setting: with TCTTGTAGATCAGCAGGTTAAGAAAGCTGGCCAA the figure was 0.684; with TCTAGTGGGTCACGGAGGTCACACACGACGGGTA, 5.74; with CCTACTGGGCCATTCAGAGGTCATTTATCATATG, 3.75.
Sequence TTACCAAGGTGAGGGTCGTTGATCCCTCTGTAGA came in with a PBM binding z-score of 1.88.
The same measure, in the same setting: with ACCGAAAGGTCGAAGGTGAGTATACCCACCCGAA the figure was 4.8; with TTACCAAGGTGCAGGTCGTTGATCCCTCTGTAGA, 0.827; with GCTAGTTGGTCAGTAAAAGGTCACACAACGGTCG, 4.73.
On the same count and under the same terms, with AATACAGGGTCATCCTAGGCCAGAGTACGCACAG the figure was 6.4; with TTACCAAGGTGAAGGTGGTTGATCCCTCTGTAGA, 1.41.
On to ACTCGGAGGACAAAGATCAGAGCTACGCCAGTGA, for which the PBM binding z-score turned out to be 0.399.
TCTGCTAGTTCAGTTGGTCAGCTAACGAGCTGCC returned a PBM binding z-score of 0.1.
The same measure, in the same setting: with GCGACTGGGGCATTAGCAGGTTACCATAACTTAA the figure was 0.973; with GCGACTGGGGCAAAGCAGGATACCATAAGGTTGG, 0.75; with GCGACTGGGGCAAAGCAGGTGACCATAAGGTTGG, 1.09.
The sequence GCGACTGGGGCAAAGCAGGTTACCAAAAGGTTGG registered a PBM binding z-score of 1.78.

The test system of another assay is PPARg:RXRa (NR concentration 180 nM, RXRa partner concentration 90 nM). The description is as above. The essentials: as §1
The sequence CCTAGCAGGCCAGTCTGGGTCACTCAAGGCTTGA yielded a PBM binding z-score of -0.179.
GCTCGGAGGACAAGGTCCGAGCTTTGTCCGTAGA displayed a PBM binding z-score of -1.19.
In turn, AGAATGATGTTACCAAAGATCAGGGAAACGCTTG displayed a PBM binding z-score of 0.652.
Same read-out and setting: with ACTATTAGTTGAGACGAGGGCAACCCATAGGTTG the figure was 0.846; with CGTCCAGGGTCAAAGGTCAGTGAAGAGATGACGG, 10.5.
Same read-out and setting: with AGACAAAGTTCACTAGGTAACGTAAGATTCAGCT the figure was 6.
On the same count and under the same terms, with GCGACTGGGGCAAAGCAGCTTACCATAAGGTTGG the figure was 1; with CCTAACGGGTCAAGGTTATAGCACGGGTGGTACG, 3.41.
The sequence CTCGAAAGGTCTTGCTCAGGTGAGTATACCAAAC gave a PBM binding z-score of -0.115.
The same measure, in the same setting: with CAAACTAGGTCACAGATGTCAAAGTCCGTGCGTA the figure was 8.76; with TCGGGTAGGTTAGGGGCATTCAGAATGGCGTCGA, 0.499.
On the same count and under the same terms, with CAAACTAGGTCAAGAGGTCAACGTCCGCTTCCCG the figure was 9.74; with CCTATTAGTTGACTATAAGGGCAACCGAAGCTCG, 0.445; with ATCGAGAGGTCGTGAGGTGAGTATACAGAAAGGC, 2.75.
Still for that read-out and setting: with GGAACGAGGGCAAGTTGATACCAGAGTTTGATGG the figure was 1.31; with ATCTCTAGGTAACCAAGTTGAGTGAATGCCGAAC, 0.337; with ATTACAGGGTCACTAGGCCAGAGTAGGTACGAAT, 8.17.
As for GCAAGCAGGCCATTTGGGTCACTCAATGACGGGC, the PBM binding z-score was 0.661.
Same read-out and setting: with CGTCAAAGTTTAACTAAGGTAACGTAAAGCACGC the figure was 0.797; with AGTAGCAGGCCAAGTTTGGGTCACTCAAACAAAG, -0.0669.
Same read-out and setting: with ATATGTAGGCTAGCTGGGGTCATTCAGACTAGGC the figure was 3.2.
Same read-out and setting: with ATCTCTAGGTAAAAGTTCAGTGATTCCCGAGGAT the figure was 7.48; with GGAACGAGAGCAAGTTGATAGCAGAGTTTGATGG, 0.39; with TAGCCTAGGTGAGATCGGGCCAGTATACGCTATA, 0.201.
As for CAAACTATGTCACAGAGGTCAAAGTCCGTGCGTA, the PBM binding z-score was determined as 6.2.
Same read-out and setting: with TCTTGTAGATCAGCAGGTTAAGAAAGCTGGCCAA the figure was -0.446; with TCTAGTGGGTCACGGAGGTCACACACGACGGGTA, 9.39; with CCTACTGGGCCATTCAGAGGTCATTTATCATATG, 2.29.
Still for that read-out and setting: with TTACCAAGGTGAGGGTCGTTGATCCCTCTGTAGA the figure was 0.82.
The same measure, in the same setting: with ACCGAAAGGTCGAAGGTGAGTATACCCACCCGAA the figure was 4.39.
Take TTACCAAGGTGCAGGTCGTTGATCCCTCTGTAGA: the PBM binding z-score is -0.238.
GCTAGTTGGTCAGTAAAAGGTCACACAACGGTCG came in with a PBM binding z-score of 3.31.
Same read-out and setting: with AATACAGGGTCATCCTAGGCCAGAGTACGCACAG the figure was 6.74.
Still for that read-out and setting: with TTACCAAGGTGAAGGTGGTTGATCCCTCTGTAGA the figure was 0.605.
ACTCGGAGGACAAAGATCAGAGCTACGCCAGTGA showed a PBM binding z-score of 1.61.
Same read-out and setting: with TCTGCTAGTTCAGTTGGTCAGCTAACGAGCTGCC the figure was -1.03.
In turn, GCGACTGGGGCATTAGCAGGTTACCATAACTTAA displayed a PBM binding z-score of 0.712.
Still for that read-out and setting: with GCGACTGGGGCAAAGCAGGATACCATAAGGTTGG the figure was 1.31; with GCGACTGGGGCAAAGCAGGTGACCATAAGGTTGG, 0.993.
Same read-out and setting: with GCGACTGGGGCAAAGCAGGTTACCAAAAGGTTGG the figure was 1.11.

A further assay has as its system PPARg:RXRa 270nM:90nM, anti-RXR (NR concentration 270 nM, RXRa partner concentration 90 nM). The description is as above. In a few lines:
as §1
On to CCTAGCAGGCCAGTCTGGGTCACTCAAGGCTTGA, for which the PBM binding z-score is 0.439.
On the same count and under the same terms, with GCTCGGAGGACAAGGTCCGAGCTTTGTCCGTAGA the figure was -0.67.
Turning to AGAATGATGTTACCAAAGATCAGGGAAACGCTTG, the PBM binding z-score came out at 0.26.
Regarding ACTATTAGTTGAGACGAGGGCAACCCATAGGTTG, the PBM binding z-score turned out to be 0.162.
Same read-out and setting: with CGTCCAGGGTCAAAGGTCAGTGAAGAGATGACGG the figure was 8.6; with AGACAAAGTTCACTAGGTAACGTAAGATTCAGCT, 5.55.
The same measure, in the same setting: with GCGACTGGGGCAAAGCAGCTTACCATAAGGTTGG the figure was 1.18; with CCTAACGGGTCAAGGTTATAGCACGGGTGGTACG, 3.67.
On the same count and under the same terms, with CTCGAAAGGTCTTGCTCAGGTGAGTATACCAAAC the figure was 0.563; with CAAACTAGGTCACAGATGTCAAAGTCCGTGCGTA, 7.33.
TCGGGTAGGTTAGGGGCATTCAGAATGGCGTCGA registered a PBM binding z-score of 1.7.
CAAACTAGGTCAAGAGGTCAACGTCCGCTTCCCG: the PBM binding z-score was found to be 8.42.
Same read-out and setting: with CCTATTAGTTGACTATAAGGGCAACCGAAGCTCG the figure was 0.0483; with ATCGAGAGGTCGTGAGGTGAGTATACAGAAAGGC, 2.74.
The same measure, in the same setting: with GGAACGAGGGCAAGTTGATACCAGAGTTTGATGG the figure was 1.19.
On the same count and under the same terms, with ATCTCTAGGTAACCAAGTTGAGTGAATGCCGAAC the figure was 0.316; with ATTACAGGGTCACTAGGCCAGAGTAGGTACGAAT, 6.86; with GCAAGCAGGCCATTTGGGTCACTCAATGACGGGC, 0.661.
In turn, CGTCAAAGTTTAACTAAGGTAACGTAAAGCACGC gave a PBM binding z-score of 1.22.
The same measure, in the same setting: with AGTAGCAGGCCAAGTTTGGGTCACTCAAACAAAG the figure was 0.42; with ATATGTAGGCTAGCTGGGGTCATTCAGACTAGGC, 3.64; with ATCTCTAGGTAAAAGTTCAGTGATTCCCGAGGAT, 7.11.
Still for that read-out and setting: with GGAACGAGAGCAAGTTGATAGCAGAGTTTGATGG the figure was -0.573; with TAGCCTAGGTGAGATCGGGCCAGTATACGCTATA, -0.291; with CAAACTATGTCACAGAGGTCAAAGTCCGTGCGTA, 6.01.
On the same count and under the same terms, with TCTTGTAGATCAGCAGGTTAAGAAAGCTGGCCAA the figure was 1.3; with TCTAGTGGGTCACGGAGGTCACACACGACGGGTA, 7.63.
In turn, CCTACTGGGCCATTCAGAGGTCATTTATCATATG displayed a PBM binding z-score of 2.85.
For the sequence TTACCAAGGTGAGGGTCGTTGATCCCTCTGTAGA, the PBM binding z-score worked out at 2.03.
Same read-out and setting: with ACCGAAAGGTCGAAGGTGAGTATACCCACCCGAA the figure was 4.89; with TTACCAAGGTGCAGGTCGTTGATCCCTCTGTAGA, 0.806; with GCTAGTTGGTCAGTAAAAGGTCACACAACGGTCG, 4.38.
The sequence AATACAGGGTCATCCTAGGCCAGAGTACGCACAG returned a PBM binding z-score of 5.93.
On the same count and under the same terms, with TTACCAAGGTGAAGGTGGTTGATCCCTCTGTAGA the figure was 1.37.
Still for that read-out and setting: with ACTCGGAGGACAAAGATCAGAGCTACGCCAGTGA the figure was 2.24.
For TCTGCTAGTTCAGTTGGTCAGCTAACGAGCTGCC, the PBM binding z-score was determined as 0.545.
Same read-out and setting: with GCGACTGGGGCATTAGCAGGTTACCATAACTTAA the figure was 0.609; with GCGACTGGGGCAAAGCAGGATACCATAAGGTTGG, 1.03; with GCGACTGGGGCAAAGCAGGTGACCATAAGGTTGG, 1.27.
On the same count and under the same terms, with GCGACTGGGGCAAAGCAGGTTACCAAAAGGTTGG the figure was 1.55.

The values above are taken from the supplement of paper PMC6555819.
